Results from PubChem BioAssay (NCATS).
Values joined by “and” are separate entries in the source; they are usually repeats but may differ in a detail not shown here. Identical values can stand only once. Records with an inconclusive call do not appear. A call without a number means that no potency is given here. Active and inactive are the calls of the source. Unless noted, calls follow the shape of the dose curve; as a rule, active = well fitted curve in the direction sought with a large enough effect; inconclusive = small, poorly fitted or top-dose-only effect, or another doubt; inactive = no such curve, though single readings can be large; an effect the other way counts as inactive or inconclusive.

Key:
[1] = qHTS Assay for Lipid Storage Modulators (AID 1519; calls by dose curve); conditions: Drosophila S3 cells, BODIPY lipid droplet/cell ratio, laser cytometry, cells loaded with oleic acid
Method in brief: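 Cells seeded at 5,000 per well were treated with compounds over a concentration series and loaded with oleic acid (400 uM, as added). Lipid droplet fluorescence (488 nm excitation, 500-530 nm channel) was read by laser-scanning cytometry and normalized to 20 uM Triacsin C.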

[2] = Cell Viability - LYMP2-002 (AID 977); conditions: LYMP2-002 lymphoblastoid cell viability, qHTS; series mostly up to 92.2 µM;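 also: compound exposure lasted 24 h at 37 °C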
Method in brief: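 Human lymphoblastoid LYMP2-002 cells, 2500 per well, exposed to compounds for 24 h at 37 C in complete medium; viability read as intracellular ATP by CellTiter-Glo luminescence, AC50 from Hill fits.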

[3] = Cell Viability - LYMP2-006 (AID 978); conditions: LYMP2-006 lymphoblastoid cell viability, qHTS; series mostly up to 92.2 µM; also: nearly all actives have a fitted effect of over 60% in size
Method in brief: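 Cells are seeded at 2500 per well and rested 5 hr at 37 C. Compounds are added across a concentration series for 24 hr at 37 C, after which ATP is quantified by luciferase luminescence.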

[4] = Cell Viability - LYMP2-007 (AID 979); conditions: LYMP2-007 lymphoblastoid cell viability; series mostly up to 92.2 µM;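 also: cells exposed to compound for 24 h before reading; nearly all actives have a fitted effect of over 60% in size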
Method in brief: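 Human lymphoblastoid LYMP2-007 cells (2500/well) preincubated 5 h at 37 C, then treated 24 h at 37 C in complete medium. Viability by CellTiter-Glo ATP luminescence after 30 min at room temperature; AC50 from Hill fits.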

[5] = Cell Viability - LYMP2-008 (AID 980); conditions: LYMP2-008 lymphoblastoid cell viability, qHTS; series mostly up to 92.2 µM; also: nearly all actives have a fitted effect of over 60% in size
Method in brief: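 LYMP2-008 lymphoblastoid cells (2500/well) plated 5 h, then treated 24 h at 37 C in complete medium. Viability read as intracellular ATP by CellTiter-Glo luminescence after 30 min at room temperature; AC50 from Hill fits.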

[6] = Cell Viability - LYMP2-010 (AID 981); conditions: LYMP2-010 lymphoblastoid cell viability, qHTS; series mostly up to 92.2 µM; also: nearly all actives have a fitted effect of over 55% in size
Method in brief: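 Human lymphoblastoid LYMP2-010 cells (2500/well) treated 24 h at 37 C in complete medium; viability read as intracellular ATP by CellTiter-Glo luminescence. AC50 from Hill fits of concentration-response data; tetraoctylammonium bromide positive control.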

[7] = Cell Viability - LYMP2-012 (AID 982); conditions: LYMP2-012 lymphoblastoid cell viability qHTS; series mostly up to 92.2 µM;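 also: cellular ATP by luciferase luminescence where a drop means cytotoxicity; cells exposed to compound for one day before reading; nearly all actives have a fitted effect of over 55% in size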
[8] = Cell Viability - LYMP2-014 (AID 983); conditions: LYMP2-014 lymphoblastoid cells, viability qHTS; series mostly up to 92.2 µM; also: nearly all actives have a fitted effect of over 50% in size
Method in brief: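 LYMP2-014 human lymphoblastoid cells, 2500/well, treated 24 h at 37 C in complete medium; viability by CellTiter-Glo ATP luminescence after 30 min at room temperature. AC50 from Hill fits of qHTS concentration-response; tetraoctylammonium bromide positive control.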

[9] = Cell Viability - LYMP2-016 (AID 984); conditions: LYMP2-016 lymphoblastoid cell viability, qHTS; series mostly up to 92.2 µM; also: nearly all actives have a fitted effect of over 55% in size
Method in brief: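 Cells were seeded at 2500 per well and rested 5 hr before a 24 hr compound exposure at 37 C. Viability was then gauged as cellular ATP by luciferase luminescence, with AC50 values fitted to the Hill equation.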

[10] = Cell Viability - LYMP2-018 (AID 985); conditions: LYMP2-018 lymphoblastoid cells, viability (qHTS); series mostly up to 92.2 µM; also: nearly all actives have a fitted effect of over 50% in size
Method in brief: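 Human lymphoblastoid LYMP2-018 cells, 2500/well, settled 5 hr at 37 C then exposed to compound 24 hr at 37 C; intracellular ATP measured by CellTiter-Glo luminescence. AC50 from Hill-equation concentration-response fits.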

[11] = Cell Viability - LYMP2-020 (AID 986); conditions: series mostly up to 92.2 µM; also: nearly all actives have a fitted effect of over 55% in size
Method in brief: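 Human lymphoblastoid LYMP2-020 cells (2500/well) preincubated 5 h at 37 C, then treated 24 h at 37 C. Viability measured as intracellular ATP by CellTiter-Glo luminescence after 30 min at room temperature; AC50 from Hill fits.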

[12] = Cell Viability - LYMP2-022 (AID 987); conditions: LYMP2-022 lymphoblastoid cell viability; series mostly up to 92.2 µM; also: nearly all actives have a fitted effect of over 55% in size
Method in brief: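 LYMP2-022 lymphoblastoid cells (2500/well, complete medium) were treated with compounds for 24 hours at 37 C; intracellular ATP was then read by CellTiter-Glo luminescence after 30 min at room temperature. AC50 values were derived from Hill-equation fits.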

[13] = Cell Viability - LYMP2-024 (AID 988); conditions: LYMP2-024 lymphoblastoid cell viability; series mostly up to 92.2 µM; also: nearly all actives have a fitted effect of over 60% in size
Method in brief: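 Human lymphoblastoid LYMP2-024 cells (2500/well) rested 5 hr, then treated with compound for 24 hr at 37 C in complete medium. Viability was measured as intracellular ATP by CellTiter-Glo luminescence. AC50 values came from Hill-equation fits.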

[14] = Cell Viability - LYMP2-026 (AID 989); conditions: LYMP2-026 lymphoblastoid cell viability, qHTS; series mostly up to 92.2 µM; also: nearly all actives have a fitted effect of over 50% in size
Method in brief: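 Human lymphoblastoid LYMP2-026 cells, 2500/well, exposed to compound 24 h at 37 C in complete medium. Viability as intracellular ATP by CellTiter-Glo luminescence; AC50 from Hill fits of qHTS concentration-response.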

[15] = Cell Viability - LYMP1-002 - Assay at 24 hr (AID 993); conditions: LYMP1-002 lymphoblastoid cells viability; series mostly up to 92.2 µM
Method in brief: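 Human lymphoblastoid LYMP1-002 cells (2500/well) treated 24 h at 37 °C; viability as intracellular ATP by CellTiter-Glo luminescence. Tetraoctylammonium bromide as positive control; AC50 from Hill-equation fits of qHTS concentration-response.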

[16] = Cell Viability - LYMP1-002 - Assay at 40 hr (AID 994); conditions: LYMP1-002 lymphoblastoid cell viability; series mostly up to 92.2 µM; also: nearly all actives have a fitted effect of over 60% in size
Method in brief: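 LYMP1-002 human lymphoblastoid cells (2500/well, complete medium) were treated with compounds for 40 hr at 37 C. Intracellular ATP was measured by CellTiter-Glo luminescence, and AC50 values came from Hill-equation fits of concentration-response data; tetraoctylammonium bromide was the positive control.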

[17] = Validation of Assay for Modulators of Lamin A Splicing (AID 1459; active = well fitted curve in the direction sought with a large enough effect in the signal ratio; the % refers to the signal ratio;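 also: cells exposed to compound for two days before reading; ratio rise marks activators and ratio drop marks inhibitors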); conditions: Lamin A splicing dual RFP/GFP fluorescence reporter; series mostly up to 9.22 µM
Method in brief: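 HeLa S3 lamin A-EGFP/DsRed2 stable clone, 600 cells/well, Opti-MEM 2% FBS; compounds by pin tool; 48 hrs, 37 °C/5% CO2; Acumen 488 nm scan, objects 10-100 um; GFP/RFP intensity ratio.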

[18] = target: Alpha-galactosidase A (Homo sapiens) (UniProt P06280); test: Counterscreen for Glucocerebrosidase Inhibitors: qHTS Assay for Human alpha-Galactosidase at pH 4.5 (AID 992); conditions: purified enzyme, fluorogenic substrate; series mostly up to 76.9 µM
Alpha-galactosidase A (Homo sapiens), sequence (P06280 whole entry, looked up): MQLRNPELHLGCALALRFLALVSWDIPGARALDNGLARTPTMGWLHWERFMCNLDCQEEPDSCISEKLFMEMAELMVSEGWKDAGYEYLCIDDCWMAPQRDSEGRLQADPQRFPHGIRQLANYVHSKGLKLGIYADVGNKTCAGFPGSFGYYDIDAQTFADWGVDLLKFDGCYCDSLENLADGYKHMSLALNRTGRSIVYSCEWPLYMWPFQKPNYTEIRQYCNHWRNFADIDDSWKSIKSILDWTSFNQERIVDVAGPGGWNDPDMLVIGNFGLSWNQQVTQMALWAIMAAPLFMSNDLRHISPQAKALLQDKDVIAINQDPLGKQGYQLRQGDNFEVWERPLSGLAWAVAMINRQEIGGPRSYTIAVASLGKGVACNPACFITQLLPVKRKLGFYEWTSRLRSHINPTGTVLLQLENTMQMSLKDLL
Method in brief: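 Concentration-response curves (0.7 nM to 77 uM final) were modeled with the Hill equation to give AC50. Reactions: 2 nM enzyme, 80 uM fluorogenic alpha-galactoside, pH 4.5 citric acid buffer, 20 min, room temperature.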

[19] = target: alpha-glucosidase (Oryza sativa, rice) (UniProt Q653V4); test: Counterscreen for Glucocerebrosidase Inhibitors: qHTS Assay for Rice alpha-Glucosidase at pH 5.0 (AID 997); conditions: rice alpha-glucosidase enzyme activity; series mostly up to 76.9 µM
Method in brief: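 Rice alpha-glucosidase (4 nM final) with 400 uM 4-methylumbelliferyl-alpha-D-glucopyranoside in citrate buffer pH 5.0, 20 min at room temperature, stopped at pH 10; fluorescence 365/440 nm, compounds 0.7 nM–77 uM, AC50 from Hill fits.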

[20] = target: Alpha-galactosidase (Coffea arabica) (UniProt Q42656); test: Counterscreen for Glucocerebrosidase Inhibitors: qHTS Assay for Coffee Bean alpha-Galactosidase at pH 5.9 (AID 998); conditions: coffee bean alpha-galactosidase enzyme assay; series mostly up to 76.9 µM
Alpha-galactosidase (Coffea arabica), sequence (Q42656 whole entry, looked up): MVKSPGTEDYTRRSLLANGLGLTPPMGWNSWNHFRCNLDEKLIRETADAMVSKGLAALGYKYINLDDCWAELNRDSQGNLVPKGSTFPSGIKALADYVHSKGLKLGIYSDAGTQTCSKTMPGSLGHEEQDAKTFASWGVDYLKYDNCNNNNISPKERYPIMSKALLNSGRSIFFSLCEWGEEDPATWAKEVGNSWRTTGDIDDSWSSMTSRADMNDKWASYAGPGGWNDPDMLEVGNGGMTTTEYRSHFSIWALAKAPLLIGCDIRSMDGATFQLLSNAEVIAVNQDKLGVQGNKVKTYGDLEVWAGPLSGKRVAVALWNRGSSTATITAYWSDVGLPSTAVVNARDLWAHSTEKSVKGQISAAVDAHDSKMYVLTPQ
Method in brief: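 Green coffee bean enzyme (2 nM) with 4-methylumbelliferyl alpha-D-galactopyranoside (80 uM) in 50 mM citric acid, 0.005% Tween-20, pH 5.9, 20 min at room temperature; compounds 0.7 nM–77 uM. Stopped at pH 10, fluorescence Ex365/Em440; Hill-fit AC50.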

[21] = measured here: cell count channel max response
[22] = measured here: lipid channel max response

## c1ccc2c(c1)sc1ccccc12
[1]; at 57.5 µM (top of the series)
  activity change, negative = inhibition: 7.62% (inactive)
[1]; [21]
  max response: -5.03%
[1]; [22]
  max response: 4.45%

## CC(C)NC(C)C
[2]
  outcome: inactive
[3]
  outcome: inactive
[4]
  outcome: inactive
[5]
  outcome: inactive
[6]
  Potency: inactive
[7]
  outcome: inactive
[8]
  outcome: inactive
[9]
  outcome: inactive
[10]
  Potency: inactive
[11]
  outcome: inactive
[12]
  Potency: inactive
[13]
  outcome: inactive
[14]
  outcome: inactive
[15]
  Potency: inactive
[16]
  Potency: inactive

## CC(NC(C)(C)C)C(=O)c1cccc(Cl)c1 (stereo unspecified)
[17]
  outcome: inactive
[1]; at 57.5 µM (top of the series)
  activity change, negative = inhibition: 9.02% (inactive) and 0.884% (inactive)
[1]; [21]
  max response: 11.7% and -20.3%
[1]; [22]
  max response: 23.1% and -17.7%

## NCCc1ccc(O)cc1
[2]
  outcome: inactive
[3]
  outcome: inactive
[4]
  outcome: inactive
[5]
  outcome: inactive
[6]
  Potency: inactive
[7]
  outcome: inactive
[8]
  outcome: inactive
[9]
  outcome: inactive
[10]
  Potency: inactive
[11]
  outcome: inactive
[12]
  Potency: inactive
[13]
  outcome: inactive
[14]
  outcome: inactive
[18]
  outcome: inactive
[15]
  Potency: inactive
[16]
  Potency: inactive
[19]
  outcome: inactive
[17]
  outcome: inactive

## COP(=S)(OC)Oc1ccc(SC)c(C)c1
[2]
  outcome: inactive
[3]
  outcome: inactive
[4]
  outcome: inactive
[5]
  outcome: inactive
[6]
  Potency: inactive
[7]
  outcome: inactive
[8]
  outcome: inactive
[9]
  outcome: inactive
[10]
  Potency: inactive
[11]
  outcome: inactive
[12]
  Potency: inactive
[13]
  outcome: inactive
[14]
  outcome: inactive
[15]
  Potency: inactive
[16]
  Potency: inactive
[1]; at 57.5 µM (top of the series)
  activity change, negative = inhibition: 5.63% (inactive)
[1]; [21]
  max response: 23%
[1]; [22]
  max response: 29.4%

## C[C@]1(O)CC[C@H]2[C@@H]3CCC4=CC(=O)CC[C@]4(C)[C@@]3(F)[C@@H](O)C[C@@]21C
[2]
  outcome: inactive
[3]
  outcome: inactive
[4]
  outcome: inactive
[5]
  outcome: inactive
[6]
  Potency: inactive
[7]
  outcome: inactive
[8]
  outcome: inactive
[9]
  outcome: inactive
[10]
  Potency: inactive
[11]
  outcome: inactive
[12]
  Potency: inactive
[13]
  outcome: inactive
[14]
  outcome: inactive
[15]
  Potency: inactive
[16]
  Potency: inactive

## CN1C(=O)CCS(=O)(=O)C1c1ccc(Cl)cc1 (stereo unspecified)
[1]; at 57.5 µM (top of the series)
  activity change, negative = inhibition: 6.74% (inactive) and -0.559% (inactive)
[1]; [21]
  max response: 18.4% and 40.6%
[1]; [22]
  max response: 26.5% and 41.1%

## Cc1ncsc1CCCl
[1]; at 57.5 µM (top of the series)
  activity change, negative = inhibition: 4.7% (inactive)
[1]; [21]
  max response: 0.112%
[1]; [22]
  max response: 4.95%

## CC[N+](CC)(CC)CCOc1cccc(OCC[N+](CC)(CC)CC)c1OCC[N+](CC)(CC)CC
[20]
  outcome: inactive
[1]; at 25.7 µM (top of the series)
  activity change, negative = inhibition: 0.548% (inactive)
[1]; [21]
  max response: -4.51%
[1]; [22]
  max response: -4.34%

## CCCCC/C=C\C/C=C\C/C=C\C/C=C\CCCC(=O)NCC(=O)O
[18]
  outcome: inactive
[19]
  outcome: inactive
[20]
  outcome: inactive
[17]
  outcome: inactive
[1]; at 57.5 µM (top of the series)
  activity change, negative = inhibition: -0.69% (inactive)
[1]; [21]
  max response: 64.5%
[1]; [22]
  max response: 63.6%

## COc1ccc2c(c1)C13CCCC[C@@H]1C(C2)N(C)CC3 (stereo partly specified)
[1]; at 25.7 µM (top of the series)
  activity change, negative = inhibition: -0.828% (inactive)
[1]; [21]
  max response: -8.06%
[1]; [22]
  max response: -9.19%

## COc1cc(-c2ccc(=O)[nH]n2)ccc1OC(F)F
[1]; at 25.7 µM (top of the series)
  activity change, negative = inhibition: -2.55% (inactive)
[1]; [21]
  max response: -17.6%
[1]; [22]
  max response: -17.5%

## CCC(C)(C)c1ccc(O)cc1
[2]
  outcome: inactive
[3]
  outcome: inactive
[4]
  outcome: inactive
[5]
  outcome: inactive
[6]
  Potency: inactive
[7]
  outcome: inactive
[8]
  outcome: inactive
[9]
  outcome: inactive
[10]
  Potency: inactive
[11]
  outcome: inactive
[12]
  Potency: inactive
[13]
  outcome: inactive
[14]
  outcome: inactive
[15]
  Potency: inactive
[16]
  Potency: inactive
